Whole data set: some 33,000 sequences, median “E-score (dimensionless, -0.5 to 0.5)” near -0.058, cut for the highest 2% near 0.35. The sample holds the highest values, similar sequences and a random draw of the others, so the mix is not that of the screen.
These sequences were tested on MvaT (assay: PBM 8-mer E-score (mean of HK and ME arrays) (E-score (dimensionless, -0.5 to 0.5)); higher = stronger relative binding preference).
Procedure: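 Protein binding microarray: GST-tagged full-length MvaT (P. aeruginosa PAO1) bound to two universal double-stranded 60-mer arrays (ME and HK), each with a constant 25-mer primer and a variable 35-mer region covering all 8-mers. The 8-mer E-score (rank-based, range -0.5 to 0.5, >0.45 = specific binding) is the mean of the two arrays.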

Sequence	PBM 8-mer E-score
ATCAATTA	0.319
AAATATGA	0.241
AGTAGATA	0.202
GCATATAA	0.374
CCGTTATA	0.308
CTATATGC	0.227
GCGTGAAC	-0.168
CTCGGAAG	-0.0476
GATAAATC	0.137
AATATAAC	0.42
CGCTTTAA	0.0497
GTAATACA	0.295
AGGCACCA	-0.116
AAGCATAG	-0.033
AAAGAGTC	0.0357
CACATATC	0.178
TATTTAAA	0.433
GGGACGGA	-0.273
AACCACCG	-0.0371
AAATTGTA	0.267
GGGCCCTA	-0.218
GTAATTAC	0.393
CTCATTAA	0.196
CTTAATAA	0.385

Sequence	PBM 8-mer E-score
ATTTACGA	0.167
TACATAAA	0.307
AATGTTAC	0.186
ATTAAATG	0.373
AAAACTTC	0.149
ATAATTGG	0.308
ACCTAAGA	-0.0551
ATTAACAC	0.328
GTATATAC	0.41
ATTCTTGC	0.0322
AAAGGTCA	-0.0376
ATATATGC	0.424
GGGTCCAC	-0.22
GGGTGCAA	-0.0874
CATAGGAG	0.0253
CCTACGAG	-0.148
CTGCAGTA	0.129
TAAGCCTA	-0.0915
AACTAATA	0.323
GACTTATA	0.312
AGAAATAG	0.216
ACTTTATC	0.105
CTCGTAAG	-0.0264
CAATAAAG	0.252

Sequence	PBM 8-mer E-score
ACGTAAAC	-0.0262
CGAGATCA	-0.0866
ATTATAAT	0.468
GTCTAATA	0.269
ATTAATCA	0.405
ATGTGTTA	0.258
AGTTAAAT	0.383
ATGTAAAT	0.327
GATATGTA	0.282
AACATCAT	0.171
AACATACT	0.207
GTGTTAAC	0.219
ACATATTA	0.44
GACCCTAC	-0.272
ATTAAATA	0.421
AAATAAGC	0.275
GTGTATAA	0.202
GAATTATA	0.374
CTAATGTA	0.23
AAGTTACA	0.264
TAGAAAAA	0.0922
GTAGTGCA	-0.115
AAGTATAA	0.379
CCCTACCC	-0.224

Sequence	PBM 8-mer E-score
GATCAATA	0.152
GTTATTAA	0.383
CTTTAAAG	0.25
ATATATTG	0.446
ATCTATAG	0.146
CAATATTA	0.373
AACCGACG	-0.000494
GTAACTTA	0.37
TAAATAGA	0.291
CATTAAAC	0.334
ATGATATG	0.199
CGATATAC	0.219
CAAGCAGG	-0.0598
CTAAATAG	0.102
GCTAATCA	0.0157
GCACCGCC	-0.175
GTAGTATA	0.319
ATCACGGG	-0.203
ATAATGCG	0.271
ACTATATG	0.306
AATAACAT	0.32
GTACATGA	0.066
